Measurements as given in PubChem BioAssay AID1159580 (chemical genetic matrix, 2015).
Several values for one entry are separate records, joined by “and”; a condition that tells them apart may be missing. Identical values can stand only once. Among all 5,500 compounds or so, about 2,000 (36%) were called active. About 18% were inconclusive and are not listed. Cut-off read from the data, not from the text of the source: active = normalized growth mostly below about 0.91 (no sharp cut-off); inconclusive = no clear call, values can overlap the other calls; inactive = mostly above about 0.92. The list shows a part of the results.

Test: chemical genetic growth profiling, strain panel (AID 1159580);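 note: tested at 20 µM; growth read once vehicle control cultures reached saturation at 30 °C; 1 = growth at the plate median or of vehicle wells; lower values mean less growth of the strain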
Conditions: growth OD

Measured: normalized growth

O=C(C1CCCCC1)N1CC(=O)N2CCc3ccccc3C2C1 (centres undefined)
inactive: S. cerevisiae deletion strains, locus YJR075W, strain HOC1, stronger effect = lower value 1 | S. cerevisiae deletion strains, locus YKL009W, strain mrt4, stronger effect = lower value 1.02 | S. cerevisiae deletion strains, locus YKL068W, stronger effect = lower value 1 | S. cerevisiae deletion strains, locus YKL085W, strain MDH1 (second series), stronger effect = lower value 1.01 | S. cerevisiae deletion strains, locus YKL085W, strain MDH1, stronger effect = lower value 1.01 | S. cerevisiae deletion strains, locus YKL160W, strain elf1, stronger effect = lower value 1.01 | S. cerevisiae deletion strains, locus YKL190W, strain CNB1, stronger effect = lower value 1 | S. cerevisiae deletion strains, locus YKR001C, strain vps1, stronger effect = lower value 1.01 | S. cerevisiae deletion strains, locus YKR026C, strain gcn3, stronger effect = lower value 1.01 | S. cerevisiae deletion strains, locus YKR091W, strain srl3, stronger effect = lower value 1.01 | S. cerevisiae deletion strains, locus YLL001W, strain dnm1, stronger effect = lower value 1.06 | S. cerevisiae deletion strains, locus YLL026W, stronger effect = lower value 1.01 | S. cerevisiae deletion strains, locus YLL041C, strain sdh2, stronger effect = lower value 0.995 | S. cerevisiae deletion strains, locus YLR027C, strain aat2, stronger effect = lower value 0.984 | S. cerevisiae deletion strains, locus YLR039C, strain RIC1, stronger effect = lower value 1.01 | S. cerevisiae deletion strains, locus YLR058C, strain SHM2, stronger effect = lower value 1 | S. cerevisiae deletion strains, locus YLR102C, strain apc9, stronger effect = lower value 1.01 | S. cerevisiae deletion strains, locus YLR113W, strain HOG1, stronger effect = lower value 1.01 | S. cerevisiae deletion strains, locus YLR221C, strain rsa3, stronger effect = lower value 1.03 | S. cerevisiae deletion strains, locus YLR258W, strain gsy2, stronger effect = lower value 1.03 | S. cerevisiae deletion strains, locus YLR262C, strain YPT6 (second series), stronger effect = lower value 1.04 | S. cerevisiae deletion strains, locus YLR262C, strain YPT6, stronger effect = lower value 1.02 | S. cerevisiae deletion strains, locus YLR268W, strain sec22, stronger effect = lower value 1.03 | S. cerevisiae deletion strains, locus YLR320W, strain mms22, stronger effect = lower value 1.02 | S. cerevisiae deletion strains, locus YLR330W, strain CHS5, stronger effect = lower value 1.01 | S. cerevisiae deletion strains, locus YLR342W, strain FKS1 (second series), stronger effect = lower value 1.01 | S. cerevisiae deletion strains, locus YLR342W, strain FKS1, stronger effect = lower value 1.01 | S. cerevisiae deletion strains, locus YLR357W, strain rsc2, stronger effect = lower value 0.998 | S. cerevisiae deletion strains, locus YLR370C, strain arc18, stronger effect = lower value 1.02 | S. cerevisiae deletion strains, locus YLR371W, strain rom2, stronger effect = lower value 1.01 | S. cerevisiae deletion strains, locus YLR384C, strain iki3, stronger effect = lower value 1.01 | S. cerevisiae deletion strains, locus YLR418C, strain cdc73, stronger effect = lower value 1.01 | S. cerevisiae deletion strains, locus YML016C, strain PPZ1, stronger effect = lower value 0.999 | S. cerevisiae deletion strains, locus YML032C, strain rad52, stronger effect = lower value 1.01 | S. cerevisiae deletion strains, locus YML120C, strain ndi1, stronger effect = lower value 1.04 | S. cerevisiae deletion strains, locus YML124C, strain tub3, stronger effect = lower value 1 | S. cerevisiae deletion strains, locus YMR058W, strain fet3, stronger effect = lower value 1 | S. cerevisiae deletion strains, locus YMR078C, strain ctf18, stronger effect = lower value 0.997 | S. cerevisiae deletion strains, locus YMR125W, strain sto1, stronger effect = lower value 1.02 | S. cerevisiae deletion strains, locus YMR129W, stronger effect = lower value 1.01 | S. cerevisiae deletion strains, locus YMR205C, strain PFK2, stronger effect = lower value 1.02 | S. cerevisiae deletion strains, locus YMR223W, strain ubp8, stronger effect = lower value 0.987 | S. cerevisiae deletion strains, locus YMR231W, strain pep5, stronger effect = lower value 1 | S. cerevisiae deletion strains, locus YMR263W, strain SAP30, stronger effect = lower value 1 | S. cerevisiae deletion strains, locus YMR307W, strain GAS1, stronger effect = lower value 1 and 0.995 | S. cerevisiae deletion strains, locus YNL067W, strain RPL9B, stronger effect = lower value 1 | S. cerevisiae deletion strains, locus YNL071W, strain lat1, stronger effect = lower value 0.996 | S. cerevisiae deletion strains, locus YNL153C, strain GIM3, stronger effect = lower value 1.03 | S. cerevisiae deletion strains, locus YNL175C, strain NOP13, stronger effect = lower value 1.01 | S. cerevisiae deletion strains, locus YNL183C, strain NPR1, stronger effect = lower value 0.96 | S. cerevisiae deletion strains, locus YNL197C, strain WHI3, stronger effect = lower value 1.01 | S. cerevisiae deletion strains, locus YNL209W, strain ssb2, stronger effect = lower value 1 | S. cerevisiae deletion strains, locus YNL224C, strain SQS1, stronger effect = lower value 1.02 | S. cerevisiae deletion strains, locus YNL233W, strain BNI4, stronger effect = lower value 0.995 | S. cerevisiae deletion strains, locus YNL248C, strain rpa49, stronger effect = lower value 0.893 | S. cerevisiae deletion strains, locus YNL250W, strain rad50, stronger effect = lower value 1.01 | S. cerevisiae deletion strains, locus YNL271C, strain bni1, stronger effect = lower value 1 | S. cerevisiae deletion strains, locus YNL298W, strain CLA4, stronger effect = lower value 1.01 | S. cerevisiae deletion strains, locus YNL307C, strain MCK1, stronger effect = lower value 1.02 | S. cerevisiae deletion strains, locus YNL322C, strain KRE1 (second series), stronger effect = lower value 1.02 | S. cerevisiae deletion strains, locus YNL322C, strain KRE1, stronger effect = lower value 1 and 1.01 | S. cerevisiae deletion strains, locus YNR049C, strain mso1, stronger effect = lower value 1 | S. cerevisiae deletion strains, locus YNR052C, strain pop2, stronger effect = lower value 1.01 | S. cerevisiae deletion strains, locus YOL006C, strain TOP1, stronger effect = lower value 0.912 | S. cerevisiae deletion strains, locus YOL012C, strain htz1 0.872 | S. cerevisiae deletion strains, locus YOL147C, strain pex11, stronger effect = lower value 1.01 | S. cerevisiae deletion strains, locus YOR001W, strain rrp6, stronger effect = lower value 0.971 | S. cerevisiae deletion strains, locus YOR061W, strain CKA2, stronger effect = lower value 1 | S. cerevisiae deletion strains, locus YOR069W, strain VPS5, stronger effect = lower value 1 | S. cerevisiae deletion strains, locus YOR070C, strain gyp1, stronger effect = lower value 1 | S. cerevisiae deletion strains, locus YOR080W, strain dia2, stronger effect = lower value 1.01 | S. cerevisiae deletion strains, locus YOR083W, strain WHI5 (second series), stronger effect = lower value 1.01 | S. cerevisiae deletion strains, locus YOR083W, strain WHI5, stronger effect = lower value 1.03 | S. cerevisiae deletion strains, locus YOR106W, strain vam3, stronger effect = lower value 1.01 | S. cerevisiae deletion strains, locus YOR136W, strain idh2, stronger effect = lower value 1.01 | S. cerevisiae deletion strains, locus YOR144C, strain elg1, stronger effect = lower value 1.01 | S. cerevisiae deletion strains, locus YOR184W, strain ser1, stronger effect = lower value 1 | S. cerevisiae deletion strains, locus YOR231W, strain MKK1, stronger effect = lower value 1 | S. cerevisiae deletion strains, locus YOR265W, strain rbl2, stronger effect = lower value 1 | S. cerevisiae deletion strains, locus YOR270C, strain vph1, stronger effect = lower value 0.955 | S. cerevisiae deletion strains, locus YOR290C, strain snf2, stronger effect = lower value 1.02 | S. cerevisiae deletion strains, locus YOR316C, strain cot1, stronger effect = lower value 1 | S. cerevisiae deletion strains, locus YPL051W, strain arl3, stronger effect = lower value 0.988 | S. cerevisiae deletion strains, locus YPL078C, strain atp4, stronger effect = lower value 0.974 | S. cerevisiae deletion strains, locus YPL106C, strain sse1, stronger effect = lower value 1.04 | S. cerevisiae deletion strains, locus YPL240C, strain hsp82, stronger effect = lower value 0.998 | S. cerevisiae deletion strains, locus YPL241C, strain CIN2, stronger effect = lower value 1 | S. cerevisiae deletion strains, locus YPL256C, strain CLN2, stronger effect = lower value 0.965 | S. cerevisiae deletion strains, locus YPR119W, strain clb2, stronger effect = lower value 1 | S. cerevisiae deletion strains, locus YPR141C, strain kar3, stronger effect = lower value 1.01 | S. cerevisiae deletion strains, locus YPR163C, strain tif3, stronger effect = lower value 1.02 | S. cerevisiae deletion strains, locus YPR167C, strain met16, stronger effect = lower value 1.02 | S. cerevisiae deletion strains, strain wtn01, stronger effect = lower value 1.02 | S. cerevisiae strains, strain wild type, stronger effect = lower value 0.999
